Reference: PubChem BioAssay (NCATS)
Results filed as inconclusive are left out. Where a call stands in place of a potency, no number is given. Calls of active or inactive are those of the source. The call rests on the fitted dose curve; in most records, active means well fitted cell-killing curve with a large enough effect; inconclusive means small, poorly fitted or top-dose-only effect, or effect the other way; inactive means no such curve, though single readings can be large or run the other way.

Experiment: qHTS of pediatric cancer cell lines to identify multiple opportunities for drug repurposing: Confirmatory screen for RD cells (AID 1347124);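 further: cells exposed to compound for 48 h before viability readout; nearly all actives have a fitted effect of over 65% in size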
Conditions: RD rhabdomyosarcoma cell viability; series mostly up to 45.9 µM
Description: Drug repurposing or repositioning has been offered as a strategy for drug development in oncology programs. This approach has special potential for childhood cancers and other rare or orphan diseases, where the expected return on new drug development has been a disincentive to pharmaceuticals.
In this project we exploit the poly-pharmacology of drugs to discover new indications via phenotypic screening of a panel of 19 well-characterized cell lines derived from solid tumors seen in children and adolescents. The goal is to identify approved drugs with previously unrecognized anticancer properties that has the potential to reveal new mechanisms and biological processes involved in carcinogenesis or drug resistance. We employed a titration-based paradigm (quantitative high-throughput screening or qHTS), where all compounds were tested at multiple concentrations for their effect on cell viability. Concentration-response curves (CRCs) were derived directly from the primary screen, and both potency and efficacy values were used to identify compounds with robust bioactivity profiles. We screened the NIH Chemical Genomics Center (NCGC) Pharmaceutical Collection (NPC) and Mechanism Interrogation Plate (MIPE) small molecule collections of approved and investigational compounds against these cell lines; and measured metabolically active cells after 48 hours of compound treatment as a proxy for cell viability.
Assay Submitter: Nathalia J. Martinez, National Center for Advancing Translational Sciences, National Institutes of Health, Rockville, MD, USA; email: natalia.martinez@nih.gov
[1] Shen, M et al. Quantitative high-throughput phenotypic screening of pediatric cancer cell lines identifies multiple opportunities for drug repurposing. Oncotarget 2017 Dec 19;9(4):4758-4772. PMID 29435139.
The cells were obtained from University of North Carolina (UNC), Pediatric Preclinical Testing Program (PPT), and Coriell Institute (CI).
qHTS cell viability assay:
Cells were assayed in growth media at a density of 500-1,000 cells/well. Five microliters of cells were dispensed into 1,536-well, white, solid-bottom, TC-treated plates (Greiner Bio One) using a multidrop dispenser and incubated at 37 degrees C, 5% CO2, under a humidified atmosphere for 5 hours. Twenty-three nanoliters of compounds and controls (neutral control DMSO or positive control bortezomib at final concentration of 2.3 µM) were subsequently transferred by Kalypsys pintool. For primary screens, the MIPE collection was tested at 11-point dilutions (final concentrations range from 0.78 nM to 46 µM) and the NPC collection at 8-point dilutions (final concentrations range from 0.59 nM to 46 µM). Compounds tested in follow-up screens were assayed at 11-point dilutions. Cells were incubated for 48 hours, followed by addition of 3 µL of CellTiter-Glo (Promega). After a 15 min incubation at room temperature, samples were analyzed for luminescence intensity using a ViewLux High-throughput CCD imager equipped with clear filters.
Potency means the concentration at half of the fitted maximal effect.

Q: For `COc1cc2nc(N3CCCN(C)CC3)nc(NC3CCN(Cc4ccccc4)CC3)c2cc1OC`, which Potency is on record?
A: Its Potency is 0.657 µM (active).

Q: For `CC(C(=O)O)c1ccc2c(c1)CC(=O)c1ccccc1S2` (stereo not given), which Potency is on record?
A: The Potency was “inactive”.

Q: With `CN(C)c1ccc(C(=C2C=CC(=[N+](C)C)C=C2)c2ccc(N(C)C)cc2)cc1` as the compound, how does the Potency read?
A: Its Potency is 0.928 µM (active).

Q: With `COC(=O)Nc1nc2ccc(S(=O)c3ccccc3)cc2[nH]1` (stereo not given) as the compound, how does the Potency read?
A: Its Potency is 2.61 µM (active).

Q: Which Potency does the source give for `COc1ccc(C(=O)CC(=O)c2ccc(C(C)(C)C)cc2)cc1` here?
A: Its Potency is “inactive”.

Q: With `CC(C)(C)C(=O)OCOP(=O)(COCCn1cnc2c(N)ncnc21)OCOC(=O)C(C)(C)C` as the compound, how does the Potency read?
A: Its Potency is “inactive”.

Q: With `C[C@@H](CN1CC(=O)NC(=O)C1)N1CC(=O)NC(=O)C1` as the compound, how does the Potency read?
A: The Potency was “inactive”.

Q: With `CCC(=O)O[C@]1(C(=O)CCl)[C@@H](C)C[C@H]2[C@@H]3CCC4=CC(=O)C=C[C@]4(C)[C@@]3(F)[C@@H](O)C[C@@]21C` as the compound, how does the Potency read?
A: The Potency was “inactive”.

Q: With `CCCCOc1ccc(CC(=O)NO)cc1` as the compound, how does the Potency read?
A: The Potency was “inactive”.

Q: With `CC(C)(C#N)c1cc(Cn2cncn2)cc(C(C)(C)C#N)c1` as the compound, how does the Potency read?
A: Its Potency is “inactive”.

Q: For `CC1CC2C3CCC4=CC(=O)C=C[C@]4(C)[C@@]3(F)[C@@H](O)C[C@]2(C)[C@@]1(O)C(=O)CO` (stereo not given in full), which Potency is on record?
A: The Potency was “inactive”.

Q: With `NC(=O)c1cccnc1` as the compound, how does the Potency read?
A: Its Potency is “inactive”.

Q: Which Potency does the source give for `CNS(=O)(=O)CCc1ccc2[nH]cc(C3CCN(C)CC3)c2c1` here?
A: The Potency was “inactive”.

Q: With `COc1cc([C@@H]2c3cc4c(cc3[C@H](O)[C@H]3COC(=O)[C@H]23)OCO4)cc(OC)c1OC` as the compound, how does the Potency read?
A: The Potency was 0.0414 µM (active).

Q: For `CCOC(=O)[C@H](CCc1ccccc1)N[C@H]1CS[C@H](c2cccs2)CN(CC(=O)O)C1=O`, which Potency is on record?
A: The Potency was “inactive”.

Q: Which Potency does the source give for `CS(=O)(=O)c1ccc([C@@H](O)[C@@H](CO)NC(=O)C(Cl)Cl)cc1` here?
A: The Potency was “inactive”.

Q: For `Cc1cccc(N(C)C(=S)Oc2ccc3ccccc3c2)c1`, which Potency is on record?
A: Its Potency is “inactive”.

Q: For `COC(=O)Nc1nc2ccc(Sc3ccccc3)cc2[nH]1`, which Potency is on record?
A: Its Potency is 2.08 µM (active).

Q: With `Nc1nc(N)nc(-c2cc(Cl)ccc2Cl)n1` as the compound, how does the Potency read?
A: Its Potency is “inactive”.

Q: With `Nc1nc(F)nc2c1ncn2[C@@H]1O[C@H](CO)[C@@H](O)[C@@H]1O` as the compound, how does the Potency read?
A: Its Potency is 1.65 µM (active).

Q: With `O=C(NCC1CN(c2ccc(N3CCOCC3=O)cc2)C(=O)O1)c1ccc(Cl)s1` (stereo not given) as the compound, how does the Potency read?
A: The Potency was “inactive”.

Q: With `CC(C)NCC(O)c1ccc(NS(C)(=O)=O)cc1` (stereo not given) as the compound, how does the Potency read?
A: The Potency was “inactive”.

Q: For `O=NN(CCCl)C(=O)NC1CCCCC1`, which Potency is on record?
A: Its Potency is “inactive”.

Q: Which Potency does the source give for `CNNCc1ccc(C(=O)NC(C)C)cc1` here?
A: Its Potency is “inactive”.

Q: With `S=P(N1CC1)(N1CC1)N1CC1` as the compound, how does the Potency read?
A: The Potency was “inactive”.

Q: With `COc1nc(N)nc2c1ncn2[C@@H]1O[C@H](CO)[C@@H](O)[C@@H]1O` as the compound, how does the Potency read?
A: Its Potency is “inactive”.

Q: With `Cn1nnc2c(C(N)=O)ncn2c1=O` as the compound, how does the Potency read?
A: The Potency was “inactive”.

Q: Which Potency does the source give for `CCOC(=O)c1ccc(C#Cc2ccc3c(c2)C(C)(C)CCS3)nc1` here?
A: Its Potency is “inactive”.

Q: With `Oc1c(Cl)cc(Cl)c2cccnc12` as the compound, how does the Potency read?
A: Its Potency is 13.1 µM (active).

Q: For `Nc1[nH]c(=O)ncc1F`, which Potency is on record?
A: Its Potency is “inactive”.
